# The campaign covered roughly 420,000 compounds. About 64,000 (15%) were called active. Not shown: some 27% with an inconclusive outcome. Only a sample is shown. Unmarked numbers belong to inactive results. Calls follow the shape of the dose curve; as a rule, active = well fitted inhibition curve with a large enough effect; inconclusive = small, poorly fitted or top-dose-only effect; inactive = flat fitted curve, though single readings scatter.
# Test: qHTS for Inhibitors of human tyrosyl-DNA phosphodiesterase 1 (TDP1): qHTS in cells in absence of CPT; also: nearly all actives have a fitted effect of over 55% in size
# Conditions: DT40 Tdp1-/- hTDP1 cells, no CPT, ATP luminescence, 48 h; activity change, negative = growth inhibition: at 46.2 µM (top of the series)
# Summary of the method: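 DT40 Tdp1-/-;hTDP1 cells, no CPT (DMSO vehicle only), 400 cells/well; compounds pin-transferred; ≥48 hr, 37 °C; CellTiter-Glo 30 min RT dark, luminescence read.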
# % is scaled to controls: 0 for no effect and ±100 for the full control effect; potency is read from the fitted curve at half-maximal effect.
SMILES,"activity change, negative = growth inhibition",Potency
CN(C(=O)c1ccccn1)c1nnc(-c2ccccn2)s1,-6.67%,–
C=CC1=C(C(=O)O)N2C(=O)[C@@H](NC(=O)/C(=N/OCC(=O)O)c3csc(N)n3)[C@H]2SC1,-3.69%,–
CC(Sc1nnc(COc2ccccc2)n1-c1ccccc1)C(=O)O (configuration not stated),-4.89%,–
Cc1cccc(N(C(=O)c2ccc(CN3CCOCC3)o2)C(C(=O)NC2CCCCC2)c2ccc(F)cc2)c1 (configuration not stated),-16.1%,–
CCCCn1c(N)c(N(CCOC)C(=O)COc2c(C)cccc2C)c(=O)[nH]c1=O,-10.6%,–
CC(C)N1C(=O)c2ccccc2NC(=O)C1C(=O)NCc1cccs1 (configuration not stated),9.26%,–
COC(=O)CSc1nccc(-c2cccs2)n1,-0.533%,–
CSc1nc(-c2ccco2)nn1C(=O)CCc1ccccc1,-2.42%,–
Cc1cccc(NC(=O)C2CC(=O)OC23CCCC3)c1 (configuration not stated),15.3%,–
Cc1cc(C)cc(NC(=O)Cn2cnc3c(nnn3Cc3ccc(F)cc3)c2=O)c1,0.0292%,–
CCOC(=O)C1=C(c2ccccc2)NC(=O)NC1c1cc(OCC)c(O)c([N+](=O)[O-])c1 (configuration not stated),-13.7%,–
Cc1ccc(-c2nn(-c3ccc(F)cc3)cc2C(=O)NCC(c2cccs2)N2CCOCC2)cc1 (configuration not stated),–,14.6 µM (active)
CCOC(=O)C(NC(C)=O)C(=O)Nc1ccc(OC)cc1 (configuration not stated),-3.87%,–
COCCNC(=O)c1onc(CSc2cccc(C)c2)c1C(=O)O,-8.38%,–
CN1CCN(c2ccncc2S(=O)(=O)N2CCCC2)CC1,16.7%,–
Cc1ccc(-c2nc(C)sc2CC(=O)O)cc1,0.642%,–
CCOC(=O)c1ccc(NC(=O)CC2C(=O)N(c3ccccc3)C(=O)N2Cc2cccs2)cc1 (configuration not stated),–,20.6 µM (active)
Nc1cc(N2CCCCCC2)c2nonc2c1[N+](=O)[O-],-25.5%,–
Cc1cc(C)c(C)c(S(=O)(=O)Nc2ccc(O)cc2)c1C,–,11.6 µM (active)
COc1cccc(CNCCc2c[nH]c3ccccc23)c1OCc1ccccc1F,–,20.6 µM (active)
Cc1ccc(C)c(C(=O)N2CCC(n3nccc3NC(=O)C3CC3)CC2)c1,-4.33%,–
COc1ccccc1N(CC(=O)Nc1ccccc1C(=O)N1CCCC1)S(C)(=O)=O,-2.28%,–
CCc1cnc2c(c1SCC(=O)N1CCC(C)CC1)c(=O)n(C)c(=O)n2C,–,20.6 µM (active)

SMILES,"activity change, negative = growth inhibition",Potency
CNc1ccc(-c2nc(-c3ccco3)no2)cc1[N+](=O)[O-],-19.6%,–
O=C1NC[C@@H](c2ccccc2)OC(=O)[C@H](Cc2ccc(F)cc2)CC/C=C/C[C@H]1CC(=O)N(CCO)Cc1ccccc1,–,14.6 µM (active)
O=C(Cc1nc2ccccc2[nH]c1=O)c1ccc(Cl)cc1,-23.9%,–
CC(=O)NC1=NC(=O)CS1,-2.82%,–
COc1ccc(CNC(=O)c2c(C)cc(=O)oc2C)cc1OC,-9.12%,–
COc1ccccc1CNc1cc(-c2ccccc2CN(C)C)ncn1,-17.6%,–
CN(C)c1ccc2c(=O)[nH][nH]c(=O)c2c1,0.253%,–
Cc1ccc(S(=O)(=O)N(Cc2ccc(Cl)cc2)c2ccccc2C(=O)NCc2cccnc2)cc1,–,23.1 µM (active)
Cn1nc(C(C)(C)C)c([N+](=O)[O-])c1C(N)=O,-6.79%,–
CCOc1ccccc1CNS(=O)(=O)c1cc(-c2cc(C)no2)ccc1C,-4.87%,–
Cc1ccc(OCCCC(=O)Nc2ccc(N3CCOCC3)cc2)cc1,-18.3%,–
COc1cc(C(=O)N(Cc2ccc(N(C)C)cc2)C2CCS(=O)(=O)C2)cc(OC)c1OC (configuration not stated),-20.2%,–
Cc1cc(NC(=O)Nc2ccc(Cl)cc2)n(-c2ccccc2)n1,-14.9%,–
CC(C)c1ccc(NC(=O)C2CCCN(S(=O)(=O)c3cccnc3)C2)cc1 (configuration not stated),–,7.31 µM (active)
Cc1cc(C(=O)COC(=O)c2cccs2)c(C)n1-c1c(C)n(C)n(-c2ccccc2)c1=O,-23.7%,–
CCOC(=O)c1cnc2c(C)cc(C)cc2c1Nc1ccc(N2CCOCC2)cc1,–,5.8 µM (active)
C#CCOCCOCCOCCNc1nc(N2CCN(C(=O)[C@H](C(C)C)n3cc(CCO)nn3)CC2)nc(N2CCN(C(=O)[C@H](C(C)C)n3cc(CCO)nn3)CC2)n1,6.58%,–
COc1ccc(C(C#N)=C2C=CC(=NO)c3ccccc32)cc1,–,0.82 µM (active)
O=C(Nc1cc(-c2nc3ccccc3o2)ccc1Cl)c1cc([N+](=O)[O-])ccc1N1CCOCC1,-23.6%,–
COc1ccc(-c2c3c(=O)n(C)c(=O)n(C)c3cn2NC(C)=O)cc1,1.83%,–
CN(C)c1nc(Nc2ccc(Cl)c(Cl)c2)nc(N(C)C)n1,–,10.3 µM (active)
CC(CC(=O)Nc1ccccc1)n1ccnc1 (configuration not stated),36.8%,–
COc1ccc(C)cc1NC(=O)CCC(=O)Nc1nnc(C(F)(F)F)s1,-0.883%,–

SMILES,"activity change, negative = growth inhibition",Potency
Cc1cc(C(=O)OCC(=O)Nc2ccc(F)c(F)c2)c(C)o1,-2.49%,–
CC(C)CN(C(=O)Cn1c(=O)cnc2ccccc21)C1CCS(=O)(=O)C1 (configuration not stated),-1.96%,–
COc1ccc(-c2nnc(SC(C)C#N)o2)cc1 (configuration not stated),-7.87%,–
CC(=O)c1ccc(N2CCN(C(=O)C3CCN(S(=O)(=O)c4ccc5c(c4)CC(C)N5C(=O)C4CC4)CC3)CC2)cc1 (configuration not stated),–,4.11 µM (active)
Cc1ccc(C)c(NC(=O)CCC(=O)NNC(=O)c2cccs2)c1,-1.86%,–
COc1cc(NC(=O)COC(=O)c2ccc([N+](=O)[O-])s2)cc(OC)c1OC,11.9%,–
Cc1cc(N2CCN(C)CC2)nc2ccc(NC(=S)N3CCOCC3)cc12,-13.7%,–
CCOC(=O)c1c(-c2ccc(C)cc2)csc1/N=C(\C)C1=C(O)c2ccccc2C1=O,–,18.4 µM (active)
COCCN(C(=O)CCC(=O)Nc1nccs1)C(C(=O)NCCC(C)C)c1ccc(F)cc1 (configuration not stated),-22.3%,–
C=CCc1cc(C)ccc1OCCCn1ccnc1,-29.9%,–
Cn1cccc1/C=C1\SC(=S)N(NC(=O)c2ccc(Cl)cc2)C1=O,-13.3%,–
COCC(C)NC(=O)COc1nncc2ccccc12 (configuration not stated),-1.48%,–
COc1cc(OC)c(N(C)C(=O)c2cc3c(=O)oc4ccccc4c3s2)cc1Cl,–,inactive
COc1cc(/C=C/CNC[C@H]2O[C@@H](n3cnc(C(N)=O)n3)[C@H](O)[C@@H]2O)ccc1O,-8.27%,–
CN1CCN(CC(O)COCc2ccc3c(c2)OCO3)CC1 (configuration not stated),4.13%,–
NS(=O)(=O)c1ccc(NC(=S)N2CCCC2)cc1,17.6%,–
Cc1cccc[n+]1CC(=O)c1ccccc1,0.748%,–
Cc1ccc(C(=O)NCCN2CCOCC2)cc1C,-4.96%,–
COc1ccc2nc(C)cc(Nc3cccc(C(=O)O)c3)c2c1,12.1%,–
O=C1/C(=C\c2ccc(O)cc2)CCC1CNc1ccc(Cl)cc1 (configuration not stated),–,3.26 µM (active)
COc1cc(C(=O)Nc2ccc(OCc3cc(=O)n4ccc(C)cc4n3)cc2)cc(OC)c1OC,-9.6%,–
